Laboratory results taken from PubChem BioAssay AID1159580 (chemical genetic matrix, 2015).
Among all 5,500 compounds or so, about 2,000 (36%) were called active. Not shown: some 18% with an inconclusive outcome. No stated cut-off is given here; in the data, active means normalized growth mostly below about 0.91 (no sharp cut-off); inconclusive means no clear call, values can overlap the other calls; inactive means mostly above about 0.92. The list shows a part of the results.

Test: chemical genetic growth profiling, strain panel (AID 1159580);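 further: tested at 20 µM; growth read once vehicle control cultures reached saturation at 30 °C; 1 = growth at the plate median or of vehicle wells; lower values mean less growth of the strain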
Conditions: S. cerevisiae deletion strains, growth OD

Measured: normalized growth

CC(=O)O[C@H]1C[C@@H](OC(C)=O)C(C)(C)C2C[C@@H](O)[C@]3(C)C(CC[C@@]4(C)[C@H](c5ccoc5)OC(=O)[C@H]5O[C@]543)[C@]21C (stereo partly specified)
inactive: locus YKL009W, strain mrt4, active compounds read low 0.955 | locus YKL068W, active compounds read low 0.969 | locus YKL085W, strain MDH1 (second series), active compounds read low 0.987 | locus YKL085W, strain MDH1, active compounds read low 0.987 | locus YKL160W, strain elf1, active compounds read low 1.04 | locus YKL190W, strain CNB1, active compounds read low 0.996 | locus YKR001C, strain vps1, active compounds read low 0.978 | locus YKR026C, strain gcn3, active compounds read low 1.05 | locus YKR091W, strain srl3, active compounds read low 1 | locus YLL001W, strain dnm1, active compounds read low 0.971 | locus YLL026W, active compounds read low 0.994 | locus YLL041C, strain sdh2, active compounds read low 0.989 | locus YLR027C, strain aat2, active compounds read low 1.01 | locus YLR039C, strain RIC1, active compounds read low 0.97 | locus YLR058C, strain SHM2, active compounds read low 0.973 | locus YLR102C, strain apc9, active compounds read low 0.973 | locus YLR113W, strain HOG1, active compounds read low 1.02 | locus YLR221C, strain rsa3, active compounds read low 0.969 | locus YLR258W, strain gsy2, active compounds read low 0.992 | locus YLR262C, strain YPT6 (second series), active compounds read low 0.985 | locus YLR268W, strain sec22, active compounds read low 0.954 | locus YLR320W, strain mms22, active compounds read low 0.978 | locus YLR330W, strain CHS5, active compounds read low 0.992 | locus YLR342W, strain FKS1, active compounds read low 1.01 | locus YLR357W, strain rsc2, active compounds read low 1.04 | locus YLR370C, strain arc18, active compounds read low 0.973 | locus YLR371W, strain rom2, active compounds read low 0.986 | locus YLR384C, strain iki3, active compounds read low 0.971 | locus YLR418C, strain cdc73, active compounds read low 0.976 | locus YML016C, strain PPZ1, active compounds read low 0.969 | locus YML032C, strain rad52, active compounds read low 0.952 | locus YML120C, strain ndi1, active compounds read low 1.01 | locus YML124C, strain tub3, active compounds read low 0.992 | locus YMR058W, strain fet3, active compounds read low 0.999 | locus YMR078C, strain ctf18, active compounds read low 0.971 | locus YMR125W, strain sto1, active compounds read low 1.01 | locus YMR129W, active compounds read low 0.987 | locus YMR205C, strain PFK2, active compounds read low 1.05 | locus YMR223W, strain ubp8, active compounds read low 0.978 | locus YMR231W, strain pep5, active compounds read low 0.971 | locus YMR307W, strain GAS1, active compounds read low 1.01 | locus YNL067W, strain RPL9B, active compounds read low 1.03 | locus YNL071W, strain lat1, active compounds read low 0.984 | locus YNL128W, strain TEP1, active compounds read low 0.954 | locus YNL153C, strain GIM3, active compounds read low 1.01 | locus YNL183C, strain NPR1, active compounds read low 0.944 | locus YNL209W, strain ssb2, active compounds read low 0.999 | locus YNL233W, strain BNI4, active compounds read low 1.02 | locus YNL248C, strain rpa49, active compounds read low 0.962 | locus YNL250W, strain rad50, active compounds read low 0.982 | locus YNL271C, strain bni1, active compounds read low 0.983 | locus YNL298W, strain CLA4, active compounds read low 0.993 | locus YNL307C, strain MCK1, active compounds read low 0.99 | locus YNL322C, strain KRE1 (second series), active compounds read low 0.987 | locus YNL322C, strain KRE1, active compounds read low 0.987 | locus YNR049C, strain mso1, active compounds read low 0.991 | locus YNR052C, strain pop2, active compounds read low 0.999 | locus YOL006C, strain TOP1, active compounds read low 0.955 | locus YOL012C, strain htz1 1.02 | locus YOL147C, strain pex11, active compounds read low 0.998 | locus YOR001W, strain rrp6, active compounds read low 0.935 | locus YOR061W, strain CKA2, active compounds read low 0.967 | locus YOR069W, strain VPS5, active compounds read low 1 | locus YOR070C, strain gyp1, active compounds read low 1.02 | locus YOR080W, strain dia2, active compounds read low 0.98 | locus YOR083W, strain WHI5, active compounds read low 1.04 | locus YOR106W, strain vam3, active compounds read low 1.02 | locus YOR136W, strain idh2, active compounds read low 0.971 | locus YOR144C, strain elg1, active compounds read low 0.964 | locus YOR184W, strain ser1, active compounds read low 0.95 | locus YOR231W, strain MKK1, active compounds read low 0.982 | locus YOR265W, strain rbl2, active compounds read low 1.01 | locus YOR270C, strain vph1, active compounds read low 0.841 | locus YOR290C, strain snf2, active compounds read low 1.03 | locus YOR316C, strain cot1, active compounds read low 0.989 | locus YPL051W, strain arl3, active compounds read low 0.979 | locus YPL078C, strain atp4, active compounds read low 1.02 | locus YPL106C, strain sse1, active compounds read low 1.02 | locus YPL240C, strain hsp82, active compounds read low 0.984 | locus YPL241C, strain CIN2, active compounds read low 0.985 | locus YPL256C, strain CLN2, active compounds read low 0.993 | locus YPR119W, strain clb2, active compounds read low 0.998 | locus YPR141C, strain kar3, active compounds read low 0.983 | locus YPR163C, strain tif3, active compounds read low 0.986 | locus YPR167C, strain met16, active compounds read low 0.988 | strain wtn01, active compounds read low 0.972
